HT1080 IDH1KD tx – toxicity to HT-1080 IDH1 knockdown cells (counter line); HT-1080 IDH1 knockdown viability, ATP luminescence, 48 h; Potency, µM (doses to about 46.1 µM), usual class: cytotoxic; 360,000 tested, 2% active; AID 686971
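CellTiter-Glo luminescence after 48 h compound exposure at 37 degrees C of IDH1-knockdown HT-1080 cells in 5% FBS RPMI. %Activity scaled between DMSO wells and cell-free media wells, with curves fitted and assigned curve classes.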
HT1080-NT tox – kills 2HG-producing HT-1080-NT fibrosarcoma cells | HT-1080-NT fibrosarcoma viability, CellTiter-Glo ATP luminescence, 48 h | 360,000 tested, 1.6% active | Potency, µM (highest dose often 46.1 µM), most hits filed as cytotoxic;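 also: NT is the 2HG producing partner of a matched IDH1 knockdown line; nearly all actives have a fitted effect of over 55% in size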
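Compounds were tested in concentration-response format on HT-1080-NT cells for 48 hours at 37 degrees C. Cell viability came from CellTiter-Glo luminescence; curves were classified by r2, response magnitude and activity.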
KB-V1 MDR tox – KB-V1 MDR subline cytotoxicity; KB-V1 MDR cells viability, CellTiter-Glo, 72 h; Potency, µM (doses to about 46.1 µM), most hits filed as cytotoxic; 400,000 tested, 3.4% active; also: nearly all actives have a fitted effect of over 60% in size
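In this primary screen, KB-V1 cells overexpressing P-gp are incubated with library compounds (lowest to highest concentration) for 72 h at 37 degrees C before a luminescent ATP viability read.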
S2 tox – cell viability loss in ATXN counter-screen | S2 cells (HEK-293 line with an ATXN2-luciferase reporter) viability, CellTiter-Fluor protease fluorescence, 24 h | Potency, µM (titrated, usually from 56.7 µM), usual class: cytotoxic | 400,000 tested, 0.49% active | AID 651635; also: nearly all actives have a fitted effect of over 40% in size
ATXN2 expr inh – reduces ATXN2 reporter expression in HEK-293 cells; HEK-293 ATXN2-luciferase reporter, luminescence, 24 h; Potency, µM (series often up to 57 µM), usual class: inhibitors; 360,000 tested, 0.72% active; also: nearly all actives have a fitted effect of over 55% in size
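ATXN2-luciferase reporter cells (luciferase flanked by upstream and downstream ATXN2 gene portions) were treated 24 h at 37 °C with compounds at up to 57 uM. SteadyGlo luminescence gave expression; GF-AFC fluorescence gave viability.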
KB-3-1 tox – KB-3-1 parental cell cytotoxicity; KB-3-1 viability, CellTiter-Glo ATP luminescence, 72 h; Potency, µM (series often up to 46.1 µM), hits mostly cytotoxic; 400,000 tested, 1.4% active; AID 1347075; also: nearly all actives have a fitted effect of over 60% in size
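Screening of KB-3-1 cells (DMEM, 10% FBS, phenol-red free) ran from lowest to highest compound concentration; after 72 h at 37 °C viability was read luminescently and curves fitted.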
A number is an active result; – = inactive; ? = inconclusive; · = not tested or not shown; ! = a repeat was not active. In the library only some 6.2% were active in any assay of this set; here they are far more common. Calls follow the shape of the dose curve; as a rule, active = well fitted curve in the direction sought with a large enough effect; inconclusive = small, poorly fitted or top-dose-only effect, or another doubt; inactive = no such curve, though single readings can be large; an effect the other way counts as inactive or inconclusive.

SMILES	HT1080 IDH1KD tx	HT1080-NT tox	KB-V1 MDR tox	S2 tox	ATXN2 expr inh	KB-3-1 tox
COc1ccc(C(=O)N2CCOC2CNC(=O)C(=O)NCc2ccc(Cl)cc2)cc1 (configuration not stated)	–	–	23.1µM	–	–	–
Cc1ccccc1NC(=O)Cn1c(=O)n(CCC(=O)N2CCc3ccccc3C2)c(=O)c2ccccc21	·	·	–	–	–	–
Cc1ccc(Cl)cc1NC1=C/C(=N\S(=O)(=O)c2cccs2)c2ccccc2C1=O	4.6µM	3.7µM	9.2µM!	11µM	2.8µM	3.3µM!
CC(NCC(O)COCCC12CC3CC(CC(C3)C1)C2)c1ccccc1 (configuration not stated)	?	?	?	·	31.6µM	?
Cc1cc(CNC(=O)CCN2Cc3cc(Cl)ccc3OC(C)C2)nn1C (configuration not stated)	·	·	·	–	·	·
O=S(=O)(Nc1nc2ccccc2nc1Nc1ccc2c(c1)OCO2)c1ccccc1	–	–	5.2µM	?	–	–
Cc1ncc(S(=O)(=O)c2ccccc2)c(-c2ccccc2)n1	–	–	–	–	–	–
Cc1cccc(C)c1NC(=O)c1c(O)c2ccccc2[nH]c1=O	–	–	?	–	–	18.4µM
COc1cccc(OCC(O)CNC(C)c2ccccc2)c1 (configuration not stated)	?	–	–	–	–	–
Cc1cc(C(=O)NCCN2CCN(c3cccc(Cl)c3)CC2)n(-c2ccccc2)n1	16µM	8.2µM	–	?	–	15µM
Cc1cc(C)n(-c2nc(SCCN3CCOCC3)c3c4c(sc3n2)CCCC4)n1	–	–	–	–	–	?
Cc1c(-c2ccccc2)c(=O)oc2c(CN3CCN(C)CC3)c(O)ccc12	·	·	–	·	–	–
CC(=O)C[n+]1cccc(Br)c1	·	·	–	·	·	–
O=C(NCc1ccccc1)c1ccc(Cn2cc(C(F)(F)F)ccc2=O)cc1	–	–	13µM	–	–	–
C[C@@H](NC(=O)CN(c1ccccc1)S(=O)(=O)N(C)C)c1ccccc1	·	·	–	–	–	–
Cc1cc(C)cc(C(=O)NC(=S)Nc2ccc3c(c2)OCCO3)c1	–	–	4.6µM	–	–	–
S=C(Nc1ccc(Nc2ccccc2)cc1)Nc1ccccn1	16µM	?	–	–	–	?
O=C(NCC(c1cccs1)N1CCOCC1)c1cccc([N+](=O)[O-])c1 (configuration not stated)	?	?	–	–	–	–
Cc1cnc(NC(=O)CC(C)c2ccccc2)s1 (configuration not stated)	?	?	?	–	–	21µM
CCN(CC)CCCNC(=O)c1cc(-c2ccccc2)c(N2CCCCC2)s1	?	?	?	–	–	18µM
CCCCN1C(=O)C(CC(=O)NCc2cccc3ccccc23)CC(C(=O)N(C(C)C)C(C)C)=C1C (configuration not stated)	–	–	?	–	–	–
COc1ccc(NC(=O)CCN2C(=O)[C@@H]3[C@H](C2=O)[C@H]2C=C[C@@H]3C2)cc1	?	18.4µM	–	–	–	–
COc1cc(-c2nn3c(Cc4ccccc4)nnc3s2)cc(OC)c1OC	–	–	–	–	–	–
COc1cc(F)ccc1S(=O)(=O)N1CCN(C23CC4CC(CC(C4)C2)C3)CC1	–	–	–	–	–	?
Cc1ccc(N(C)S(=O)(=O)c2ccc3[nH]c4c(c3c2)CCCC4)cc1	·	·	18µM	?	–	–
SMILES	HT1080 IDH1KD tx	HT1080-NT tox	KB-V1 MDR tox	S2 tox	ATXN2 expr inh	KB-3-1 tox
c1nc(CCO[C@H]2CCCCO2)cc2cc3c(cc12)OCO3	–	–	–	–	11µM	–
Cc1ccc(Cl)cc1NS(=O)(=O)c1ccccc1	–	–	–	–	–	–
CCCNC(=O)CSc1nc2nc(C)c(Cc3ccccc3Cl)c(C)n2n1	·	·	–	–	–	–
CC(C)C[C@@H](CN1CCCC1CN1C(=S)NC[C@@H]1Cc1ccc(O)cc1)N1C[C@H](Cc2ccc(O)cc2)N(CC2CCCCCC2)C1=S (some centres not stated)	?	23µM	?	28µM	?	?
C/C(=N\Nc1nc(C)cc(-c2ccccc2)n1)c1ccc(F)cc1	–	–	–	–	·	?
CCOC(=O)C(=Cc1ccc(Br)cc1)C(=O)OCC	6.51µM	20.6µM	16.4µM	8.91µM	?	?
O=C(CCNC(=O)c1ccc(Cl)cc1)Nc1cc(C(F)(F)F)ccc1N1CCOCC1	–	–	?	–	·	–
Cc1c(C(=O)NCC2COc3ccccc3O2)oc2ccc(S(=O)(=O)N3CC(C)CC(C)C3)cc12 (configuration not stated)	–	–	?	–	–	–
COc1c(C)cc(Br)cc1C(=O)Nc1ccc(-c2nc3ncccc3o2)cc1	·	·	–	–	–	–
CNc1nc(Nc2ccc(Br)cc2)nc(N)c1[N+](=O)[O-]	?	?	?	–	–	0.73µM
CC(=O)c1ccc(N2CCN(c3ncnc4onc(C)c34)CC2)cc1	·	·	?	–	–	21µM
CCC(=O)N1CCc2cc(S(=O)(=O)CCC(=O)N3CCN(c4cc(C)ccc4C)CC3)ccc21	·	·	–	–	–	–
CC(=O)Oc1cccc2c1C(=O)C1CC=CC(OC(C)=O)C1C2=O (configuration not stated)	–	–	–	–	–	–
Cc1ccc(Nc2nccc(N(C)c3ccc4c(C)n(C)nc4c3)n2)cc1S(N)(=O)=O	·	·	·	?	–	·
COc1cc(C2c3cc4c(cc3OC(NNC(N)=O)C2C)OCO4)cc(OC)c1OC (configuration not stated)	?	1.3µM	7.3µM	–	–	0.52µM
O=C(C1COc2ccccc2O1)N1CCN(S(=O)(=O)c2cc(F)ccc2F)CC1 (configuration not stated)	–	–	–	–	–	–
COC(CNC(=O)c1ccc(N2CCc3ccccc32)c([N+](=O)[O-])c1)OC	–	–	15µM	–	–	?
Cc1ccc2c(c1)c1c3n2CCN(C(=O)C2CC2)C3CCC1 (configuration not stated)	–	–	–	–	–	–
O=C(NCc1nnc(SCc2ccc(F)cc2)n1-c1ccccc1)C12CC3CC(CC(C3)C1)C2	–	–	13µM	?	–	?
Cc1cccn2c(=O)c3cc(C(=O)NC4CCCC4)n(C)c3nc12	?	?	–	–	–	10µM
